Inconclusive results are not listed. Calls of active or inactive are those of the source. The call rests on the fitted dose curve; in most records, active means well fitted inhibition curve with a large enough effect; inconclusive means small, poorly fitted or top-dose-only effect; inactive means flat fitted curve, though single readings scatter.
On the % scale 0 is the no-effect control and ±100 the full control effect; potency means the concentration at half of the fitted maximal effect.

For the experiment, the system named is NIH3T3. As to the kind of experiment: Cytotoxic Profiling of Annotated Libraries Using Quantitative High-Throughput Screening (AID 1296008). Further: nearly all actives have a fitted effect of over 60% in size. Conditions: Five cell lines viability, CellTiter-Glo ATP luminescence, 48-72 h; max response: stronger effect = lower value. The essentials: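 Cells exposed to compounds for 48 or 72 hr at 37 degrees Celsius. Viability read as ATP-coupled luminescence with CellTiter-Glo after 10 min at room temperature.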
(Cellular ATP, detected with luciferase, serves as a proxy for viable cell number.)
Regarding `CC(C)n1nc(C#Cc2ccccc2)c2c(N)ncnc21`, the Potency is 11.6 µM (active).

In the case of `CCn1c(=O)c(-c2ccc(Cl)cc2Cl)cc2cnc(Nc3ccc(N4CCNCC4)c(F)c3)nc21`, the Potency is 1.03 µM (active).

Regarding `CC(=O)O[C@H]1[C@H](O)C[C@@]2(C)C(CC[C@]3(C)C2CC=C2C4CC(C)(C)CC[C@]4(C(=O)O)CC[C@]23C)C1(C)C` (some centres undefined), the max response was -15.2% (inactive).

Take `CCS(=O)c1nc(-c2cccc(OCc3ccccc3)c2)cc(C(F)(F)F)n1` (centres undefined): the Potency was 18.4 µM (active).

On to `CC(C)c1cc(-c2ccc(F)c3ccccc23)nc(N)n1`, for which the molecule was classed as inactive.

Take `Cc1cc(F)ccc1[C@H]1C[C@@H](N2CCN3C(=O)CC[C@H]3C2)CCN1C(=O)N(C)[C@H](C)c1cc(C(F)(F)F)cc(C(F)(F)F)c1`: the molecule was classed as inactive.

Take `O=C(Cc1c(F)cccc1F)Nc1cc(OCc2ccc(Cl)cc2)ccn1`: the max response is -10.7% (inactive).

For `Cc1ccnn1-c1ccc(C(=O)N2CCN(S(=O)(=O)c3ccc(Cl)c(C(F)(F)F)c3)CC2)cc1`, the max response was -5.12% (inactive).

On to `CC(C)c1ccc(NC(=O)c2cccs2)c(-c2nc3ccccc3[nH]c2=O)c1`, for which the max response was 0.611% (inactive).

Take `CC1=CC2/C=C(\C)CCC3OC(C)(C)OC3CCC(=O)C23C(=O)NC(CC(C)C)C3C1C` (centres undefined): the max response is -3.16% (inactive).

`COc1ccccc1N1CCN(c2ncnc3n[nH]c(Br)c23)CC1`: the molecule was classed as inactive.

Take `CC1(C)CCCC2(C)C1C(=O)C=C(C(=O)O)C2(O)C(=O)O` (centres undefined): the max response was -3.77% (inactive).

For the molecule `Cn1ccc(NC(=O)c2cc(Oc3ccc(C(=O)N4CCC4)c(F)c3)c3c(c2)OC(C)(C)C3)n1`, the max response was 4.11% (inactive).

In the case of `CN(CC1COCCO1)S(=O)(=O)Nc1ccc2ccc3ncc(-c4cnn(C)c4)cc3c(=O)c2c1` (centres undefined), the Potency is 3.26 µM (active).

In the case of `CNc1cccc(CCOc2ccc3c(c2)CN(CC(F)(F)F)C(=O)[C@H](CC(=O)O)C3)n1`, the Potency is 0.116 µM (active).

As to `COc1cccc(NCCC2(c3ccccc3)CC(C)(C)OC(C)(C)C2)c1`, the max response was -25% (inactive).

Consider `CO[C@@H]1CC(OC2CCC3(C)C(CCC45CCC(C6=CC(=O)OC6)C(C)(CCC43)C5=O)C2)O[C@H](C)[C@@H]1O[C@@H]1O[C@H](CO[C@@H]2O[C@H](CO)[C@@H](O)[C@H](O)[C@H]2O)[C@@H](O)[C@H](O)[C@H]1O` (some centres undefined), for which the max response was -1.96% (inactive).

As to `O=C(CNC(=O)c1cccc(C(F)(F)F)c1)N[C@@H]1CCN(Cc2ccc(Cl)cc2)C1`, the max response was -1.44% (inactive).

Consider `NC(=O)N1CCC(CC(=O)N2CCC(C3c4ncc(Br)cc4CCc4cc(Cl)cc(Br)c43)CC2)CC1` (centres undefined), for which the max response is 2.37% (inactive).

On to `OC[C@H]1O[C@@H](OC/C=C/c2ccc(O)cc2)[C@H](O)[C@@H](O)[C@@H]1O`, for which the max response is -11.1% (inactive).

Regarding `Cc1c(C(=O)Nc2ccc(N3CCC(N4CCOCC4)CC3)c(C#N)c2)cnn1-c1ccc(Cl)cc1`, the Potency is 0.366 µM (active).

As to `Fc1ccc(N2CCCCC2)c(NC(=S)c2ccncc2)c1`, the max response was -6.72% (inactive).

`COc1ccccc1C(=O)Nc1cc2c(cc1N1CCCC1)n(C)c(=O)n2C`: the max response was -10.9% (inactive).

As to `C/C=C/C=C/C=C/C(=O)O[C@@H]1C=C2COC(=O)[C@]2(O)[C@@]2(C)CCCC(C)(C)[C@H]12`, the max response was -4.92% (inactive).

In the case of `O=C1C[C@]23C=CCN4CCC5c6cc7c(cc6N1[C@@]5(CC2)C43)OCO7` (some centres undefined), the max response is -4.65% (inactive).

With `CCCSc1nc(N[C@@H]2C[C@H]2c2ccc(F)c(F)c2)c2nnn([C@@H]3C[C@H](OCCO)[C@@H](O)[C@H]3O)c2n1`, the max response is -24.3% (inactive).

Turning to `CCN(c1cc(-c2ccc(CN3CCOCC3)cc2)cc(C(=O)NCc2c(C)cc(C)[nH]c2=O)c1C)C1CCOCC1`, the max response is -11.7% (inactive).

`C=C(C(=O)OC[C@H]1O[C@@H](OC(=O)/C=C/c2ccccc2)[C@H](O)[C@@H](O)[C@@H]1O)C(O)CO` (some centres undefined): the max response was 1.83% (inactive).

On to `COc1ccc(S(=O)(=O)N2CCC[C@H]2C(=O)Nc2cc(C)cc(C)c2)cc1`, for which the max response was 0.512% (inactive).

Consider `CC1(C)SCCN(S(=O)(=O)c2ccc(Oc3ccncc3)cc2)[C@H]1C(=O)NO`, for which the max response was 2.44% (inactive).

Regarding `CS(=O)(=O)Nc1ccc2oc3c(OC(F)F)ccc(C(=O)Nc4c(Cl)cncc4Cl)c3c2c1`, the max response was -9.63% (inactive).

Turning to `Nc1nccc(-c2c(-c3ccc(F)cc3)ncn2C2CCCCC2)n1`, the Potency is 16.4 µM (active).

Take `Cn1cc(-c2ccc3c(c2)CCN3C(=O)Cc2cccc(C(F)(F)F)c2)c2c(N)ncnc21`: the max response is -21.2% (inactive).

In the case of `Clc1cccc(COc2cncc(N3CCNCC3)n2)c1`, the max response was -5.94% (inactive).

For the origin of these results see PubChem BioAssay (NCATS).
